Hits are enriched below; roughly 19% of the tested compounds scored in any of these assays.
KB-V1 cytotox – kills drug-selected multidrug resistant KB-V1 cells | KB-V1 MDR cells viability, CellTiter-Glo, 72 h | Potency, µM (doses to about 46.1 µM), actives largely listed as cytotoxic | 400,000 compounds, 3.4% hits; also: nearly all actives have a fitted effect of over 60% in size
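KB-V1 cells (P-gp-expressing MDR subline of KB-3-1) in phenol-red-free DMEM with 10% FBS were exposed to library compounds over a concentration series for 72 h at 37 degrees C. Viability read by CellTiter-Glo luminescence; concentration-effect curves fitted after normalization.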
KB-3-1 tox – KB-3-1 parental cell cytotoxicity. KB-3-1 viability, CellTiter-Glo ATP luminescence, 72 h. Potency, µM (series often up to 46.1 µM), usual class: cytotoxic. 400,000 compounds, 1.4% hits. AID 1347075; also: nearly all actives have a fitted effect of over 60% in size
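72 h, 37 °C compound treatment of KB-3-1 parental cells; CellTiter-Glo added, 10 min, luminescence read. Data corrected against DMSO-only plates and normalized before curve fitting.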
DT40 TDP1 no CPT – qHTS for Inhibitors of human tyrosyl-DNA phosphodiesterase 1 (TDP1): qHTS in cells in absence of CPT; DT40 Tdp1-/- hTDP1 cells, no CPT, ATP luminescence, 48 h; Potency, µM (top dose mostly 46.2 µM), actives largely listed as inhibitors; 420,000 compounds, 15% hits; also: nearly all actives have a fitted effect of over 55% in size
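Readout: luminescence from CellTiter-Glo after 30 min in the dark at RT. Cells: DT40 Tdp1-/- with stable hTDP1, 400/well. Exposure: compounds alone, ≥48 hr, 37 °C.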
TDP1 cell CPT – growth inhibition of DT40 Tdp1-/-;hTDP1 cells with camptothecin (screen for TDP1 inhibitors); Potency, µM (series often up to 46.2 µM), most hits filed as inhibitors; chicken DT40 Tdp1-/-;hTDP1 cells + 20 nM CPT, ATP luminescence, 48 h; 420,000 compounds, 12% hits; also: nearly all actives have a fitted effect of over 55% in size
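Cell growth measured by CellTiter-Glo luminescence after a minimum 48 h, 37 C compound exposure with 20 nM CPT in Tdp1-knockout DT40 cells stably expressing hTDP1, seeded 400/well; qHTS titration format.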
HT1080NT lethal – kills 2HG-producing HT-1080-NT fibrosarcoma cells; 360,000 compounds, 1.6% hits; Potency, µM (top dose mostly 46.1 µM), usual class: cytotoxic; HT-1080-NT fibrosarcoma viability, CellTiter-Glo ATP luminescence, 48 h; AID 686970;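 also: NT is the 2HG producing partner of a matched IDH1 knockdown line; nearly all actives have a fitted effect of over 55% in size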
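Compounds were tested in concentration-response format on HT-1080-NT cells for 48 hours at 37 degrees C. Cell viability came from CellTiter-Glo luminescence; curves were classified by r2, response magnitude and activity.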
HT1080 IDH1KD tx – kills HT-1080 cells with IDH1 knockdown | HT-1080 IDH1 knockdown viability, ATP luminescence, 48 h | Potency, µM (doses to about 46.1 µM), actives largely listed as cytotoxic | 360,000 compounds, 2% hits
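Using the IDH1-knockdown HT-1080 line run in the same batch and compound series as the NT line, viability after 48 h at 37 °C was determined by CellTiter-Glo luminescence and expressed as % activity.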
Each line names hits and unclear results; the compound was inactive in the other large screens. Calls follow the shape of the dose curve; as a rule, active = well fitted curve in the direction sought with a large enough effect; inconclusive = small, poorly fitted or top-dose-only effect, or another doubt; inactive = no such curve, though single readings can be large; an effect the other way counts as inactive or inconclusive.

Cc1ccccc1NCc1ccc(O)c2ncccc12	KB-V1 cytotox inconclusive, DT40 TDP1 no CPT 5.2µM, TDP1 cell CPT 2.6µM, HT1080NT lethal 3.2µM, HT1080 IDH1KD tx 0.71µM
Cc1nc(SC(C(N)=O)c2ccccc2)c(C#N)c(C)c1C (stereo not given)	DT40 TDP1 no CPT inconclusive
COc1ccc(CN2CCNC(=O)C2CC(=O)NC2CCOCC2)c(F)c1 (stereo not given)	none
O=c1[nH]c(CN2CCCCC2)nc2c1C1(CCCCC1)Cc1ccccc1-2	KB-V1 cytotox inconclusive, DT40 TDP1 no CPT 13µM, TDP1 cell CPT 13µM
CS(=O)(=O)c1ccc(-c2sc3cc4c(cc3c2C(=O)NN2CCOCC2)OCO4)cc1	KB-V1 cytotox inconclusive, TDP1 cell CPT inconclusive
Cc1ccccc1C(=O)Nc1sc2c(c1C(=O)N1CCCCC1)CCC(C(C)(C)C)C2 (stereo not given)	DT40 TDP1 no CPT inconclusive (no result: HT1080NT lethal, HT1080 IDH1KD tx)
O=C(Oc1ccc(C(=S)N2CCC(O)CC2)cc1)c1ccc(Cl)cc1	none
O=C(NCc1ccc(F)cc1)c1ccc2c(O)c(S(=O)(=O)c3ccccc3)c(=O)[nH]c2c1	none (no result: HT1080NT lethal, HT1080 IDH1KD tx)
COc1ccc(C2(C(=O)NCc3ccccc3Cl)CCOCC2)cc1OC	none
O=c1c2cc3c(cc2n(Cc2ccc(Cl)cc2)c(=O)n1Cc1nc(-c2ccccc2)no1)OCO3	none (no result: HT1080NT lethal, HT1080 IDH1KD tx)
O=C(CCNS(=O)(=O)c1ccccc1F)N1CCN(C(c2ccccc2)c2ccccc2)CC1	KB-V1 cytotox 8.2µM, KB-3-1 tox inconclusive, DT40 TDP1 no CPT inconclusive, TDP1 cell CPT inconclusive
CC(=O)c1cccc(NC(=O)c2cc(C)nc3c2c(C)nn3-c2cccc(Cl)c2C)c1	DT40 TDP1 no CPT 18µM, TDP1 cell CPT inconclusive (no result: HT1080NT lethal, HT1080 IDH1KD tx)
Cc1ccc(NC(=O)CN(C)C(=O)COC(=O)c2ccc(NC(=O)CC#N)cc2)cc1	none (no result: KB-V1 cytotox, KB-3-1 tox)
COc1ccc(/C=N/NC(=O)CSCC(=O)Nc2ccccc2)cc1OC	none
C=C1CCN(c2ccc(C(=O)NCc3ccccc3)cc2[N+](=O)[O-])CC1	none
O=C(c1cc(-c2cccnc2)nc2ccc(Cl)cc12)N1CCN(S(=O)(=O)c2cccs2)CC1	KB-V1 cytotox inconclusive, KB-3-1 tox inconclusive, DT40 TDP1 no CPT 16µM, TDP1 cell CPT inconclusive
CCN(c1cccc(C)c1)S(=O)(=O)c1cc(Br)cc2c1N(C(C)=O)C(C)C2 (stereo not given)	DT40 TDP1 no CPT 21µM, TDP1 cell CPT 23µM (no result: HT1080NT lethal, HT1080 IDH1KD tx)
CC(O)(CS(=O)(=O)Cc1ccccc1)c1ccc(Cl)cc1 (stereo not given)	none
COc1ccccc1N1CCN(CC(=O)N2CCCC2)CC1	none
COc1ccc2[nH]c3c(c2c1)CCN1C(=O)C(CC(=O)NCc2ccc(OC)c(OC)c2)C[C@H](C(=O)N2CCCCC2)[C@@]31CCc1ccccc1 (stereo not given in full)	KB-V1 cytotox inconclusive, DT40 TDP1 no CPT inconclusive, TDP1 cell CPT inconclusive
COC(=O)c1ccc(Cc2ccc(C(=O)OC)o2)o1	none
CC(=O)Nc1ccccc1-c1nc(CNC(=O)c2cc(C)ccc2C)c(C)o1	none (no result: KB-V1 cytotox, KB-3-1 tox, HT1080NT lethal, HT1080 IDH1KD tx)
CC(C)C[C@H]1CN(CCCC[C@H]2CNC(=O)C(=O)N2CCc2ccc(O)cc2)C(=O)C(=O)N1CCc1ccc(O)cc1	KB-V1 cytotox inconclusive
Cc1cc(NC(=O)Nc2cccc3ccccc23)no1	DT40 TDP1 no CPT inconclusive, TDP1 cell CPT 9.2µM
COc1ccc(NC(=O)C(c2ccccc2)N2CCN(c3ccccn3)CC2)cc1Cl (stereo not given)	DT40 TDP1 no CPT inconclusive, TDP1 cell CPT 23µM
CC(=O)Nc1sc(N/N=C\c2ccco2)nc1-c1cccs1	DT40 TDP1 no CPT inconclusive, TDP1 cell CPT inconclusive
O=C(Nc1nc(=O)n(C(=O)C2CC2)s1)c1ccccc1	DT40 TDP1 no CPT 23µM, TDP1 cell CPT 21µM
CC(C)(C)NC(=O)c1ccc2c(c1)C1C3CCC(C3)C1C(c1ccccc1)N2 (stereo not given)	DT40 TDP1 no CPT 11.6µM, TDP1 cell CPT 13µM
CSCCC(NC(=O)C1CCCCC1)C(=O)Nc1ccc(F)c(Cl)c1 (stereo not given)	TDP1 cell CPT inconclusive (no result: HT1080NT lethal, HT1080 IDH1KD tx)
Cc1cccc(CN2CCN(C3CN(Cc4cn(Cc5ccccc5)nn4)S(=O)(=O)C3)CC2)c1 (stereo not given)	DT40 TDP1 no CPT inconclusive, TDP1 cell CPT inconclusive, HT1080NT lethal inconclusive
COc1cc(C(=O)O)c2ccccc2n1	none
CCOCCCN(CCC#N)S(=O)(=O)c1ccc(S(=O)(=O)N2CCCC2)cc1	KB-V1 cytotox 25.9µM, DT40 TDP1 no CPT inconclusive
Cc1onc(-c2ccccc2)c1C(=O)N/N=C/c1cc2c(cc1Br)OCO2	DT40 TDP1 no CPT 26µM, TDP1 cell CPT inconclusive
COc1ccc(C2C(C#N)=C(N)Oc3cc(C)[nH]c(=O)c32)cc1OC (stereo not given)	none
CC1=C(C)CC(C(=O)Nc2nccs2)C(C(=O)O)C1 (stereo not given)	none
Cc1ccc(N(C(=O)CCl)C(C(=O)NC2CCCCC2)c2cccnc2)cc1C (stereo not given)	KB-V1 cytotox 3.7µM, KB-3-1 tox 3.7µM, DT40 TDP1 no CPT 1.6µM, TDP1 cell CPT 1.8µM, HT1080NT lethal 1.6µM, HT1080 IDH1KD tx 1.6µM
COc1cc(/C=C/C(=O)OCC(=O)NC(=O)NC(C)C)cc(S(=O)(=O)N2CCc3ccccc32)c1OC	DT40 TDP1 no CPT 20.6µM, TDP1 cell CPT inconclusive, HT1080NT lethal inconclusive
COc1ccc(N2C(=O)c3ccccc3NC2c2ccc(OC)c(COc3ccc(NC(C)=O)cc3)c2)cc1 (stereo not given)	DT40 TDP1 no CPT inconclusive, TDP1 cell CPT inconclusive (no result: HT1080NT lethal, HT1080 IDH1KD tx)
COc1ccc(NC(=O)CC2C(=O)N(c3ccc(OC)cc3)C(=O)N2CCC2=CCCCC2)cc1 (stereo not given)	DT40 TDP1 no CPT inconclusive, TDP1 cell CPT inconclusive (no result: HT1080NT lethal, HT1080 IDH1KD tx)
COc1ccc(C(=O)Nc2c(N)nc[nH]c2=O)cc1	HT1080NT lethal inconclusive
CSc1cccc(NC(=O)/C=C/c2cccc(Cl)c2)c1	KB-V1 cytotox 18µM, KB-3-1 tox inconclusive, DT40 TDP1 no CPT inconclusive, TDP1 cell CPT inconclusive
COc1ccc(CNC(=O)C[C@H]2C[C@H](C(=O)N3CCCCC3)[C@@]3(C)c4[nH]c5ccc(Cl)cc5c4CCN3C2=O)cc1OC	DT40 TDP1 no CPT 11.6µM, TDP1 cell CPT 18.4µM
CCc1cccc(CC)c1NC(=O)/C(C#N)=C/c1ccccc1C(F)(F)F	KB-V1 cytotox inconclusive, KB-3-1 tox inconclusive, DT40 TDP1 no CPT 21µM, TDP1 cell CPT inconclusive, HT1080NT lethal 23µM, HT1080 IDH1KD tx inconclusive
O=C(NCC1CCCO1)c1cccc(NS(=O)(=O)c2ccccc2)c1 (stereo not given)	none
